Test results published in ChEMBL document CHEMBL2218924, “A broad activity screen in support of a chemogenomic map for kinase signalling research and drug discovery” (Biochem J, 2013).

Tests used:
[1] = biological target: Insulin-like growth factor 1 receptor (Homo sapiens) (UniProt P08069); conditions: at 10 µM
[2] = biological target: T1, Protein kinase C zeta type (Homo sapiens) (UniProt Q05513); conditions: at 10 µM
T1 sequence (whole entry): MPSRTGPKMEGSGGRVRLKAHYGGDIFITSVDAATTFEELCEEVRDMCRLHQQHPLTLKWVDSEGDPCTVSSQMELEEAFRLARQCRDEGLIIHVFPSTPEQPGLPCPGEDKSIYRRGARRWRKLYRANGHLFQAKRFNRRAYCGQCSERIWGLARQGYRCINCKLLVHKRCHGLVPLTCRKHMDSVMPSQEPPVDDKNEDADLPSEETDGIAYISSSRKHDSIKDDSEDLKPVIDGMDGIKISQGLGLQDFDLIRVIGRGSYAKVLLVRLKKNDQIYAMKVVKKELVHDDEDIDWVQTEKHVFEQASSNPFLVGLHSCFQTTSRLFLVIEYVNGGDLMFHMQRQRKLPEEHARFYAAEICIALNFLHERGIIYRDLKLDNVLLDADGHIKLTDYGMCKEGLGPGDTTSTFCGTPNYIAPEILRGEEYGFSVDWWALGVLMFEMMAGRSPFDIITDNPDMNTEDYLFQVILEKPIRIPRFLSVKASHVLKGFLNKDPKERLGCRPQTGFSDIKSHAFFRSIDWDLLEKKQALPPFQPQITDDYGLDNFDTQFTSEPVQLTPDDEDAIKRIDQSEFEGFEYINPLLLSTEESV

[3] = biological target: Protein kinase C eta type (Homo sapiens) (UniProt P24723); conditions: at 1 µM
[4] = biological target: Protein kinase C eta type (Homo sapiens) (UniProt P24723); conditions: at 10 µM
[5] = biological target: Protein kinase C theta type (Homo sapiens) (UniProt Q04759); conditions: at 1 µM
[6] = biological target: Protein kinase C theta type (Homo sapiens) (UniProt Q04759); conditions: at 10 µM
[7] = biological target: T2, Protein kinase C iota type (Homo sapiens) (UniProt P41743); conditions: at 1 µM
T2 sequence (whole entry): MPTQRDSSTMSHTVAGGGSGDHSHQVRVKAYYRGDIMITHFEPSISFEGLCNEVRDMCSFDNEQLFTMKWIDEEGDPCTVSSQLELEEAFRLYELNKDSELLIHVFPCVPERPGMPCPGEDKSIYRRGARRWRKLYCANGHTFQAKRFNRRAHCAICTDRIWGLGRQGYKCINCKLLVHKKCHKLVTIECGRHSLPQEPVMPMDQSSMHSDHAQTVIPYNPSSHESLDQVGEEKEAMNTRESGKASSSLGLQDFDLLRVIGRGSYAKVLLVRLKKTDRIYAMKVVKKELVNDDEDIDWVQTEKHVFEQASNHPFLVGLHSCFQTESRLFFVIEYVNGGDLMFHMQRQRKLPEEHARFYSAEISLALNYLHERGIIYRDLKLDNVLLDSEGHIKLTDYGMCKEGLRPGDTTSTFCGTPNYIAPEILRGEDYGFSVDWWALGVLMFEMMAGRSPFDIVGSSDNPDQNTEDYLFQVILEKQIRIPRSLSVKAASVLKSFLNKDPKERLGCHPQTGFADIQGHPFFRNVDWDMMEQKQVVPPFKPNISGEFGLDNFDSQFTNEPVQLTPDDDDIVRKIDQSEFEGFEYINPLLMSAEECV

[8] = biological target: T2, Protein kinase C iota type (Homo sapiens); conditions: at 10 µM
[9] = biological target: T3, Serine/threonine-protein kinase D1 (Homo sapiens) (UniProt Q15139); conditions: at 1 µM
T3 sequence (whole entry): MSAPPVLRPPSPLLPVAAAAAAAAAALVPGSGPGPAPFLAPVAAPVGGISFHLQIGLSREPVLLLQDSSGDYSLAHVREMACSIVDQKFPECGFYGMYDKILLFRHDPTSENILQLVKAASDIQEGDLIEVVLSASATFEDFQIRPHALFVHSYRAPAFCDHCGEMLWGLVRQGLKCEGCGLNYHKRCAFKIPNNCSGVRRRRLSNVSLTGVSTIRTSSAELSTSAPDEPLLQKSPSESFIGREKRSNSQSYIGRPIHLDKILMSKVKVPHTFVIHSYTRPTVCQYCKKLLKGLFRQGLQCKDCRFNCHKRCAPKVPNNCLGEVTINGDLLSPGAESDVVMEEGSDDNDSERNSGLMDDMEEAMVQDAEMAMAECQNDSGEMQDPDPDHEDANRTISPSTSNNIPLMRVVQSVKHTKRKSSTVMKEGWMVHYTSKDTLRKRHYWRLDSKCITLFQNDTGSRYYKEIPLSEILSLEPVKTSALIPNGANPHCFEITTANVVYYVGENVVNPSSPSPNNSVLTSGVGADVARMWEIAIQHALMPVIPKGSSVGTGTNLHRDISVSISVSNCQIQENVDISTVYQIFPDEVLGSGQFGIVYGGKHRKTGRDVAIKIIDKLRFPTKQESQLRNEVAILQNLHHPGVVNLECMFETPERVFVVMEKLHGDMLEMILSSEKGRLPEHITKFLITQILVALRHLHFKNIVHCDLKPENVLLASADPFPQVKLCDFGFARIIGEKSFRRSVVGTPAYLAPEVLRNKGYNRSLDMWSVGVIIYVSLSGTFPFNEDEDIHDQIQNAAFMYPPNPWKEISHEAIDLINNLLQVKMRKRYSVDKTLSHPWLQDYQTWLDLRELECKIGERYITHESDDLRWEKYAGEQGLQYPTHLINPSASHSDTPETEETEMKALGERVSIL

[10] = biological target: T3, Serine/threonine-protein kinase D1 (Homo sapiens); conditions: at 10 µM
[11] = biological target: T4, Serine/threonine-protein kinase D2 (Homo sapiens) (UniProt Q9BZL6); conditions: at 1 µM
T4 sequence (whole entry): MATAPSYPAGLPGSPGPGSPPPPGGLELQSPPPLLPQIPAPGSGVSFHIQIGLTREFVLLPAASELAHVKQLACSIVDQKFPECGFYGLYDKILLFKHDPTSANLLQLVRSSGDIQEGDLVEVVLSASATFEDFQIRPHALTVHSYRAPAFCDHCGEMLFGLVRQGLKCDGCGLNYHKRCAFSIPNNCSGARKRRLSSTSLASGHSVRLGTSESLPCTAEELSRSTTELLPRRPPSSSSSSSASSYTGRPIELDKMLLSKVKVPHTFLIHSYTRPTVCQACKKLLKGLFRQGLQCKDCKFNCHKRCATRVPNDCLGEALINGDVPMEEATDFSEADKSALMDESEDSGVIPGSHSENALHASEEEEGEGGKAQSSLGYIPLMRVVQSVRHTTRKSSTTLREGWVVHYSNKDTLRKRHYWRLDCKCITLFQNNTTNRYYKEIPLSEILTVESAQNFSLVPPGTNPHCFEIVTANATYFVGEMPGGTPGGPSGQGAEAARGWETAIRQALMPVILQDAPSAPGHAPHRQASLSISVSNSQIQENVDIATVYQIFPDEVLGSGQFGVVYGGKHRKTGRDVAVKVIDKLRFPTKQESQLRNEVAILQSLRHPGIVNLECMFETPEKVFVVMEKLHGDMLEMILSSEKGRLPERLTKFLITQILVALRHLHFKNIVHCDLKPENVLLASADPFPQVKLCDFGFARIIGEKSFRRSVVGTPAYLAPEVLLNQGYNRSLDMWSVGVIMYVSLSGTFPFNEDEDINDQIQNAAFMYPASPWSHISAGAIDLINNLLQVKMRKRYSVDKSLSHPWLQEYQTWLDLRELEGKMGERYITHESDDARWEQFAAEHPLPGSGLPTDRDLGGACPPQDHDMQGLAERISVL

[12] = biological target: T4, Serine/threonine-protein kinase D2 (Homo sapiens); conditions: at 10 µM
[13] = biological target: T5, cGMP-dependent protein kinase 1 (Homo sapiens) (UniProt Q13976); conditions: at 1 µM
T5 sequence (whole entry): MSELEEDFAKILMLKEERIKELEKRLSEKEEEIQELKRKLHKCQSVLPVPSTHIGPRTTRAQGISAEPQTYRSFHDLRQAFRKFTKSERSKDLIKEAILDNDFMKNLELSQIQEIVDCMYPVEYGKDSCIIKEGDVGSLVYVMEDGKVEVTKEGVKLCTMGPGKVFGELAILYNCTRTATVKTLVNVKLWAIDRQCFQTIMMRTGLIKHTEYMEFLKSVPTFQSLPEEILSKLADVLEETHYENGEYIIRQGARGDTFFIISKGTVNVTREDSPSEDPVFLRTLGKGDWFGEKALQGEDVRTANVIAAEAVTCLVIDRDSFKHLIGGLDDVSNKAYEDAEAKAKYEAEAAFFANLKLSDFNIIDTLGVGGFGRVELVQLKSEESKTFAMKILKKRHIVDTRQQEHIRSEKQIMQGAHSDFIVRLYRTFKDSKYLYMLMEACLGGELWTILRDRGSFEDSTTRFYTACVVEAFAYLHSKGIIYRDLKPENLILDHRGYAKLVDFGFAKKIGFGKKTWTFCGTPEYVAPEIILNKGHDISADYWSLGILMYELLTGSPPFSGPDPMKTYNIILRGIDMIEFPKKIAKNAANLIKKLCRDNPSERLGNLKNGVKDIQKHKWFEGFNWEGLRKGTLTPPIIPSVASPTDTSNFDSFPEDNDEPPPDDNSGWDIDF

[14] = biological target: T5, cGMP-dependent protein kinase 1 (Homo sapiens); conditions: at 10 µM
[15] = biological target: T5, cGMP-dependent protein kinase 1 (Homo sapiens); conditions: at 1 µM; remark: listed apart in the source
[16] = biological target: T5, cGMP-dependent protein kinase 1 (Homo sapiens); conditions: at 10 µM; remark: listed apart in the source
[17] = biological target: T6, MAP kinase-activated protein kinase 5 (Homo sapiens) (UniProt Q8IW41); conditions: at 1 µM
T6 sequence (whole entry): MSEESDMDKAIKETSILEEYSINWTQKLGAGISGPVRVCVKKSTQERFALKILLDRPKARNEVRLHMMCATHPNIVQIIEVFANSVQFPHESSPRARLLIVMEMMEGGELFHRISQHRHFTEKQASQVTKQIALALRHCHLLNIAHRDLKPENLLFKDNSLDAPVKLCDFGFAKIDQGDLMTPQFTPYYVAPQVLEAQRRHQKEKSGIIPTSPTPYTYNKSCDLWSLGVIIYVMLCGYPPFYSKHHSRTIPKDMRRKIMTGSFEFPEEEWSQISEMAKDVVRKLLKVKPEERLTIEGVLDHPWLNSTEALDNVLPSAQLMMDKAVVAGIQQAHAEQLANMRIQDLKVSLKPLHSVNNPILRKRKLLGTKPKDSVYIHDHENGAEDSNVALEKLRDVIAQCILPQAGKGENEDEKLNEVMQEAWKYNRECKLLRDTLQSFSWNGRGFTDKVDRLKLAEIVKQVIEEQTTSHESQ

[18] = biological target: T6, MAP kinase-activated protein kinase 5 (Homo sapiens); conditions: at 10 µM
[19] = biological target: Serine/threonine-protein kinase N2 (Homo sapiens) (UniProt Q16513); conditions: at 1 µM
[20] = biological target: Serine/threonine-protein kinase N2 (Homo sapiens) (UniProt Q16513); conditions: at 10 µM

Sequence of Insulin-like growth factor 1 receptor (Homo sapiens) (P08069 31-736 limits assumed): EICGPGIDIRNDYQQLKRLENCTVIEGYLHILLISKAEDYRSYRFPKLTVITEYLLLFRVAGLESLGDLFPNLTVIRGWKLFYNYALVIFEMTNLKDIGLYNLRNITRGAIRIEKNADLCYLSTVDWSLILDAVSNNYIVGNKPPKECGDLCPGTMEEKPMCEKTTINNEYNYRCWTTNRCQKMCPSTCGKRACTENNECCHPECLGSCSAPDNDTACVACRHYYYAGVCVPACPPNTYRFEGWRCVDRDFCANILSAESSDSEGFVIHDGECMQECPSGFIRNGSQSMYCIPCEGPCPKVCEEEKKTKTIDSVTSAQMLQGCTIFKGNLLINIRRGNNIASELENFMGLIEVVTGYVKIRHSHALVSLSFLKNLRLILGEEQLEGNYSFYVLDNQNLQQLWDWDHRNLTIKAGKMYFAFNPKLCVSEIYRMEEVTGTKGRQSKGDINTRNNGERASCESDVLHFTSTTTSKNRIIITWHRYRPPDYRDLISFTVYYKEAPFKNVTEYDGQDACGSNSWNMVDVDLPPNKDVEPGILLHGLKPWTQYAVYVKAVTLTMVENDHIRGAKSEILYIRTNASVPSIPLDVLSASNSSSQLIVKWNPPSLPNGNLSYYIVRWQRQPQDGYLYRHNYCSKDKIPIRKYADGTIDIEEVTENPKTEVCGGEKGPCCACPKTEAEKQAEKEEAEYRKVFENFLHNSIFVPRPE
Sequence of Insulin-like growth factor 1 receptor (Homo sapiens) (P08069 741-1367 limits assumed): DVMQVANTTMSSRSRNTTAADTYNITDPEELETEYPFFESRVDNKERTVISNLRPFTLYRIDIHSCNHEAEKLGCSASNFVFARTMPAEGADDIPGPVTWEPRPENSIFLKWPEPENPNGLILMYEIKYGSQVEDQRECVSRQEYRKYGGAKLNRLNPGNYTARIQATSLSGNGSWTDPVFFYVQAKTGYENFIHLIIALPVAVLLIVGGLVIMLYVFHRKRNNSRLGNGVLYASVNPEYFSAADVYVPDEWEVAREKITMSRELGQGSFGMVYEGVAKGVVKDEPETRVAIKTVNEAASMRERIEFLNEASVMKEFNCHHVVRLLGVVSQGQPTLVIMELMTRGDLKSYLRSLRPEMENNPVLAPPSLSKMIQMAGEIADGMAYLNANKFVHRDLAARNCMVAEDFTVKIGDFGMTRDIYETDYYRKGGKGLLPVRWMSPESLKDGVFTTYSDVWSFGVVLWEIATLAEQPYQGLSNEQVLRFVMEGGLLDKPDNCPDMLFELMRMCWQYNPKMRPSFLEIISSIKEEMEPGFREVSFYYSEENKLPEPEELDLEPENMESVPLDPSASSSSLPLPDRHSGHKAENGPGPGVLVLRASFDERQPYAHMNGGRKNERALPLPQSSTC
Sequence of Protein kinase C eta type (Homo sapiens) (P24723 whole entry): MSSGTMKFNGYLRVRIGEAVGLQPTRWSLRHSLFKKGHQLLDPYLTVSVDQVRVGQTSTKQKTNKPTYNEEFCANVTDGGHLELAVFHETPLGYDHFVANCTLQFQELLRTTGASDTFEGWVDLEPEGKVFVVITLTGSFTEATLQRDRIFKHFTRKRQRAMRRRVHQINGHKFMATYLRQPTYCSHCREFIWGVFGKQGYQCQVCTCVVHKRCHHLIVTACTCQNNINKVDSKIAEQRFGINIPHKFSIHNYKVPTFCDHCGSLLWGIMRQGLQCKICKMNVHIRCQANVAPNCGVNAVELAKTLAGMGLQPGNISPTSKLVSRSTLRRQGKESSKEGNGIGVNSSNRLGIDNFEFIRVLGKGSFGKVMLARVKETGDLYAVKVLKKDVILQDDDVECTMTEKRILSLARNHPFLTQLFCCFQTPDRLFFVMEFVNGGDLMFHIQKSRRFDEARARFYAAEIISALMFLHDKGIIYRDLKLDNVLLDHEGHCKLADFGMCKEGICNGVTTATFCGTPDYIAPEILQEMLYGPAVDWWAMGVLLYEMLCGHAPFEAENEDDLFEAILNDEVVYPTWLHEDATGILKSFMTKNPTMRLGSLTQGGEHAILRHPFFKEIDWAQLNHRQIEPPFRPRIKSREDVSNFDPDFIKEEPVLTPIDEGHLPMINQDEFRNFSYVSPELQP
Sequence of Protein kinase C theta type (Homo sapiens) (Q04759 whole entry, looked up): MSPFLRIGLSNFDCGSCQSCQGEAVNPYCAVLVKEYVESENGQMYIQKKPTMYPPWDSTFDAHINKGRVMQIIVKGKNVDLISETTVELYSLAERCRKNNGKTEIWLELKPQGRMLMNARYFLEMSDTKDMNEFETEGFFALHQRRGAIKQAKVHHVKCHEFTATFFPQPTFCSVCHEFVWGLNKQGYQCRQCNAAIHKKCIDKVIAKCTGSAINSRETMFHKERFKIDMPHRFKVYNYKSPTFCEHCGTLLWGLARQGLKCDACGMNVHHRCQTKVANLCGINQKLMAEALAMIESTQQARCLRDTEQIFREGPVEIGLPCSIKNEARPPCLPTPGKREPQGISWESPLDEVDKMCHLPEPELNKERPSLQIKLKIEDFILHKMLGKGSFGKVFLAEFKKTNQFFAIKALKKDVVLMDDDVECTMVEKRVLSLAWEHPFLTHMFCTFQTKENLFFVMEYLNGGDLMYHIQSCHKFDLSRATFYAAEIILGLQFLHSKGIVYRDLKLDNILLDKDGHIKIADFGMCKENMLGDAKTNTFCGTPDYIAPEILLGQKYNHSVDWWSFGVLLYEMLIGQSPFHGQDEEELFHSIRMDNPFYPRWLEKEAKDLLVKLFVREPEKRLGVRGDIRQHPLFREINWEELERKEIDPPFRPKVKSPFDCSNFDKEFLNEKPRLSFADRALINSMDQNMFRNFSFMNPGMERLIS
Sequence of Serine/threonine-protein kinase N2 (Homo sapiens) (Q16513 whole entry, looked up): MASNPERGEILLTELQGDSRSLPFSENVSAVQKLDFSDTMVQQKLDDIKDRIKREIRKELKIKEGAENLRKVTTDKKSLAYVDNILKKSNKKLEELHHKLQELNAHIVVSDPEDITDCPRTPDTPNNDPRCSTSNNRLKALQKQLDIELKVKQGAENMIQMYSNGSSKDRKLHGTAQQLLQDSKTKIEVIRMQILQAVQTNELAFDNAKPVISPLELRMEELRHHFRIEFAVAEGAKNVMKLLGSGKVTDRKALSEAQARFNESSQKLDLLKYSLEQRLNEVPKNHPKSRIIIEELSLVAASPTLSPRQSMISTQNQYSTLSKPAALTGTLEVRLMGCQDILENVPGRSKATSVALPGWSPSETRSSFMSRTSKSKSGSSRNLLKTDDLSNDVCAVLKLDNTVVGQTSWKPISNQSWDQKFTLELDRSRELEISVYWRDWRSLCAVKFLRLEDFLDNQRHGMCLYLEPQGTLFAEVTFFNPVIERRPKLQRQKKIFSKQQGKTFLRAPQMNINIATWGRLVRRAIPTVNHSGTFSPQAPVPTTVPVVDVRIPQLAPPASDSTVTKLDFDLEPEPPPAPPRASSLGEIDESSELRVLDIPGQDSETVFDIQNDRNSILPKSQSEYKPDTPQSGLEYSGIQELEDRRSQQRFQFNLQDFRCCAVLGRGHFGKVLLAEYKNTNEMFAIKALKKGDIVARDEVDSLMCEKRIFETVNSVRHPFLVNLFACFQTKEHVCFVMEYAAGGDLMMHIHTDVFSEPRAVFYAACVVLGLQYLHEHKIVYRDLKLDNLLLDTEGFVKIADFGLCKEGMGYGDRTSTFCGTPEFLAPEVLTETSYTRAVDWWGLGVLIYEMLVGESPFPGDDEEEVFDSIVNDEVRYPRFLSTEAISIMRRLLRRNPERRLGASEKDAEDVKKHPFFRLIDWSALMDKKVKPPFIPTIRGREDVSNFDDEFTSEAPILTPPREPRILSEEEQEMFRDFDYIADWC

Compound	residual activity [1]	residual activity [2]	residual activity [3]	residual activity [4]	residual activity [5]	residual activity [6]	residual activity [7]	residual activity [8]	residual activity [9]	residual activity [10]	residual activity [11]	residual activity [12]	residual activity [13]	residual activity [14]	residual activity [15]	residual activity [16]	residual activity [17]	residual activity [18]	residual activity [19]	residual activity [20]
COC(=O)[C@@]1(O)C[C@H]2O[C@]1(C)n1c3ccccc3c3c4c(c5c6ccccc6n2c5c31)C(=O)NC4	14%	8%	36%	7%	10%	5%	107% (inactive)	69%	1%	0%	2%	0%	10%	1%	9%	2%	19%	0%	1%	1%
COc1ccc2c(c1)/C(=C/c1cnc[nH]1)C(=O)N2	128%	–	–	–	–	–	–	–	–	–	97%	39%	–	–	–	–	122%	63%	–	40%
CCn1cnc2c(Nc3cccc(Cl)c3)nc(N[C@@H]3CCCC[C@@H]3N)nc21	123%	–	93%	80%	71%	23%	–	–	97%	61%	97%	96%	92%	88%	89%	70%	119%	124%	80%	49%
c1cc(-c2cnn3cc(-c4ccc(OCCN5CCCCC5)cc4)cnc23)ccn1	143%	–	106%	–	–	–	–	86%	–	54%	–	–	73%	25%	66%	12%	–	–	47%	6%
O=C1c2ccccc2-c2nc3nnnn3nc21	83%	108%	117%	83%	–	–	–	–	104%	106%	–	–	–	–	–	–	–	–	–	–
C[S+]([O-])c1ccc(-c2nc(-c3ccc(F)cc3)c(-c3ccncc3)[nH]2)cc1 (centres undefined)	117%	111%	79%	77%	105%	104%	105% (inactive)	101%	123%	66%	105%	90%	101%	99%	125%	107%	145%	104%	103%	107%
CC(C)[C@H](CO)Nc1nc(Nc2cccc(Cl)c2)c2ncn(C(C)C)c2n1	136%	117%	100%	90%	70%	26%	–	–	81%	86%	–	–	–	–	–	–	102%	59%	–	–
CCc1nc(-c2ccc(OC)cc2)[nH]c1-c1ccncc1	128%	104%	105%	73%	108%	105%	107% (inactive)	105%	–	–	–	–	–	–	–	–	–	–	102%	74%
COc1cc2ncnc(Nc3ccc(OCc4ccccc4)cc3)c2cc1OC	129%	108%	109%	97%	124%	114%	95% (inactive)	68%	93%	113%	98%	98%	115%	125%	72%	88%	111%	83%	109%	111%
